# Measurements published in PubChem BioAssay AID1671202 (University of Kansas High Throughput Screening Laboratory, 2021).
# “And” between values parts separate entries of the source, which are not always exact repeats. Identical values can stand only once. About 6,900 (3.6%) of roughly 190,000 compounds were called active. This excerpt belongs to a sample that is enriched for actives. Unmarked numbers belong to inactive results. Rule as the data show it: active = inhibition above about 50%; inactive = the rest.
# Biological target: Huntingtin (Homo sapiens) (UniProt P42858)
# Assay: mutant huntingtin-calmodulin interaction inhibitors – biochemical, AlphaScreen, primary screen (AID 1671202);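 as to inhibition: 0% = both proteins with DMSO and 100% = one protein alone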
# Settings: AlphaScreen His-mHTT/GST-CaM binding, luminescence; at 15 µM, active compounds read high
# Sequence of Huntingtin (Homo sapiens) (P42858 whole entry, looked up, stated change not applied): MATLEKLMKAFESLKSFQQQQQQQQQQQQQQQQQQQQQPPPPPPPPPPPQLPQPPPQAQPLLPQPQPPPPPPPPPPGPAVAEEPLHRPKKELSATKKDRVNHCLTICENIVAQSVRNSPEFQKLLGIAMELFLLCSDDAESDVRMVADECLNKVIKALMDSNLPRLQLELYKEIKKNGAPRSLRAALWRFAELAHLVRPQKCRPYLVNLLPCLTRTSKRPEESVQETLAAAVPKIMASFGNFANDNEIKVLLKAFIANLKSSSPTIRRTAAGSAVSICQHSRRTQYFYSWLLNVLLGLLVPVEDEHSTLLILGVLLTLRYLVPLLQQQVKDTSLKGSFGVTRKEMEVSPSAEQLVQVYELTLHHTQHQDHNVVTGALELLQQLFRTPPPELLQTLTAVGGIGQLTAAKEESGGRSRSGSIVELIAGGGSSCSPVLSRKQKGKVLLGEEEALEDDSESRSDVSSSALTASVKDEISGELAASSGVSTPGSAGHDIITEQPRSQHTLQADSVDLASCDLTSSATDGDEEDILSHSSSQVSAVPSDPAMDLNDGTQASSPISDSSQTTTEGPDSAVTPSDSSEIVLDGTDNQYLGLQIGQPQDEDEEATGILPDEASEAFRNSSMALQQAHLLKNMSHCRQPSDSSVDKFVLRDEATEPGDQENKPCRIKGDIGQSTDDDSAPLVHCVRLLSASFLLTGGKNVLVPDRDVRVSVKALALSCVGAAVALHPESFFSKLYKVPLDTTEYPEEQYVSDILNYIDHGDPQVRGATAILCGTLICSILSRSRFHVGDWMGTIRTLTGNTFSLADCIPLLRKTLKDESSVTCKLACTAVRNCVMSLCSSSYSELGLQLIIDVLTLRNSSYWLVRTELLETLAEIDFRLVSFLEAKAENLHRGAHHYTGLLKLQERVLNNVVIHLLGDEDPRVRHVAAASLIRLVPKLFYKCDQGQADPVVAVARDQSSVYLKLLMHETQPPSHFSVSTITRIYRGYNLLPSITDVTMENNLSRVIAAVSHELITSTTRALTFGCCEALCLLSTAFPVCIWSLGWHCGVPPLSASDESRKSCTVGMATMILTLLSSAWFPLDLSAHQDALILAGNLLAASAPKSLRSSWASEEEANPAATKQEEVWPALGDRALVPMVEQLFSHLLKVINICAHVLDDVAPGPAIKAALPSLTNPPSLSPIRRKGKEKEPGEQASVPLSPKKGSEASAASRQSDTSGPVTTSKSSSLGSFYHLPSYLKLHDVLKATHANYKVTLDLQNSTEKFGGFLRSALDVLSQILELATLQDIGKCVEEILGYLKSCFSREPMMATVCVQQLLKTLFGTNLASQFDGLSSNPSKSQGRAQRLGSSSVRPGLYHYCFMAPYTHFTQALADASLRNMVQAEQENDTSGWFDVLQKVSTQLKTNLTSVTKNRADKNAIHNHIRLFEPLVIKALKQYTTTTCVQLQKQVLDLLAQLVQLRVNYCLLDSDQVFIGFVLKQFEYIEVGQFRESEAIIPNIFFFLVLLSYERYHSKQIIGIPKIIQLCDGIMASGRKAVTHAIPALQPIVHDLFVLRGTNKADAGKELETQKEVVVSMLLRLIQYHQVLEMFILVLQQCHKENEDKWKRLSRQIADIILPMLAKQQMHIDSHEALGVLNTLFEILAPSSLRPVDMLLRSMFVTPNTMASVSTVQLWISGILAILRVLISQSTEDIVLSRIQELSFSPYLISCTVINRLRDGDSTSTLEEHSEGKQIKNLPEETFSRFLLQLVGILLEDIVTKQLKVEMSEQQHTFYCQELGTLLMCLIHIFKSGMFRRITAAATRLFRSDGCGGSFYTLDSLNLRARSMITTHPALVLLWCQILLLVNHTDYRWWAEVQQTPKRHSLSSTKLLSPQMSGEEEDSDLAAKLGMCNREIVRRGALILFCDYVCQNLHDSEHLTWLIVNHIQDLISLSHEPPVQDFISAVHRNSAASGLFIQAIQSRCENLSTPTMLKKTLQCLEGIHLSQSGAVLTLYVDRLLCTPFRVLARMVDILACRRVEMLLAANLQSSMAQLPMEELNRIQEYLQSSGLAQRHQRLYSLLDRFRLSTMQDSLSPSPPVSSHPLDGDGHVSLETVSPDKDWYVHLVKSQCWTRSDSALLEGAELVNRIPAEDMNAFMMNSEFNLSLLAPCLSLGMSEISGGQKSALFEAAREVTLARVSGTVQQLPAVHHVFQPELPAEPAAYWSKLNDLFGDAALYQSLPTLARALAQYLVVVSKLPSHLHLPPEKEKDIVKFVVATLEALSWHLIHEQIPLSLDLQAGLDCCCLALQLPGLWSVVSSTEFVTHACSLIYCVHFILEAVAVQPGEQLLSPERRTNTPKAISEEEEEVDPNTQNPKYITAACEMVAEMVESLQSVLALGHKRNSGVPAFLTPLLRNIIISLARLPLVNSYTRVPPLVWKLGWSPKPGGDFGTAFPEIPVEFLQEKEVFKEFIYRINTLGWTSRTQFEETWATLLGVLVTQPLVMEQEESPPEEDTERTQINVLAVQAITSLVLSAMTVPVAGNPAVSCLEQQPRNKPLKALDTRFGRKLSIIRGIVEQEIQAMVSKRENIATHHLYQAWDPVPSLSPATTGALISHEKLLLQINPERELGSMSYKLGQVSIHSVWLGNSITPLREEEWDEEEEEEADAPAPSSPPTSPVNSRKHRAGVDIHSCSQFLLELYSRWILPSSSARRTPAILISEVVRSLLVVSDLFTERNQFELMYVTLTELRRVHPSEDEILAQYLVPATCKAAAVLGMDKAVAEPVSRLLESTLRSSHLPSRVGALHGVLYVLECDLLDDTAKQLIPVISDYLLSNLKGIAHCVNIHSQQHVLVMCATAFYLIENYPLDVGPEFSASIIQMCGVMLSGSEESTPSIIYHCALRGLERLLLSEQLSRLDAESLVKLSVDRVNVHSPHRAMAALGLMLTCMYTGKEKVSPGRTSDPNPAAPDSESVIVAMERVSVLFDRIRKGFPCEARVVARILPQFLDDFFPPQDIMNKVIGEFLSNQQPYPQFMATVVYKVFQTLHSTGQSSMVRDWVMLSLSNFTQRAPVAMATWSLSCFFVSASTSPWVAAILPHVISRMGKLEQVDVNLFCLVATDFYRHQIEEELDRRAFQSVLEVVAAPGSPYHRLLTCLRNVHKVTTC
row,Compound,inhibition
1,Cc1n[nH]c(=O)nc1N/N=C/c1cccs1,active
2,O=C1NN=C(c2ccccc2)/C1=C/c1ccc(-c2ccc(Cl)cc2)o1,61% (active)
3,CC(C)C[C@@H](CO)N1CCN(Cc2ccc(O)cc2)CCC1=O,-0.4%
4,CCCn1c(=O)c2sc(N3CCCC3)nc2n(CC(=O)Nc2cc(F)cc(F)c2)c1=O,-10.6%
5,COc1cccc(-c2nc(C3CCN(S(=O)(=O)c4cccc(Cl)c4C)CC3)no2)c1,-1.63%
6,COc1ccccc1N1CCN(C(=O)C(c2ccccc2)c2ccccc2)CC1,38.2%
7,CCOc1ccc(NC(=O)c2ccc(F)c(S(=O)(=O)NC3CCCCCC3)c2)cc1,11%
8,CCOc1ccc(C2Nc3ccc4ncccc4c3C3=C2C(=O)CC(C)(C)C3)cc1 (stereo not given),3%
9,CC(=O)Nc1ccc(S(=O)(=O)N2CCN(C3CCCCCCC3)CC2)cc1,2%
10,COc1ccc(-n2nc3c(c2NC(=O)c2cccc(OC)c2OC)CS(=O)C3)cc1 (stereo not given),5%
11,COc1ccc(-c2nc(-c3cccc(-c4ccnn4C)c3)no2)cc1F,-14.7%
12,C=C(C)c1nc2ccc(Br)cc2c(=O)o1,-3%
13,O=C(O)c1ccccc1C(=O)Nc1cccc2cccnc12,4%
14,COc1ccc(C2C(=C(O)c3ccc(C)cc3)C(=O)C(=O)N2c2ccccn2)cc1 (stereo not given),2.6%
15,CCc1ccc(CN2CCC(C(=O)N3CCN(Cc4ccccc4)CC3)CC2)cc1,36.4%
16,COC(=O)Nc1nc(CC(=O)NCc2ccco2)cs1,-3.8%
17,N#C/C(=C\c1ccc(O)cc1)c1nc(-c2ccc(Cl)cc2)cs1,58.9% (active)
18,COc1ccc(CNC(=O)C2CC(=O)N(c3ccc(OCc4ccc(F)cc4)cc3)C2)cc1 (stereo not given),-13.8%
19,CC1=C/C(=N\Oc2ccc3noc4c3c2C(=O)c2ccccc2-4)C(C(C)C)=CC1=O,active
20,CCn1c(SCC(=O)Nc2ccc(Br)cc2)nnc1-c1cc(OC)cc(OC)c1,4.9%
21,CCOc1ccccc1CN1CCC(C(=O)N2CCN(Cc3ccccc3)CC2)CC1,2.9%
22,COc1cc(CN2CCN(C/C=C/c3ccccc3)CC2)cc(Br)c1O,55.5% (active)
23,CC(C)CCNC(=O)C1CC(=O)N(CCc2c[nH]c3ccc(Cl)cc23)C1 (stereo not given),25.8%
24,COc1cccc(Nc2nc(-c3ccc(Cl)cc3)cs2)c1,82.2% (active)

row,Compound,inhibition
1,CCc1onc(C)c1C1CCCN1Cc1cc(Br)ccc1F (stereo not given),-71.3%
2,Cc1ccc(C(=O)N2CCC(CCNS(=O)(=O)c3ccccc3F)CC2)cc1,39.1%
3,COc1cc(/C=C2/C(=O)N(c3ccc(Cl)c(Cl)c3)N=C2C)cc(Br)c1O,75% (active)
4,O=[N+]([O-])c1ccccc1/C=C/CN1CCN(C/C=C/c2ccccc2)CC1,75.3% (active)
5,COc1ccc(-n2nc3cc(C)c(NC(=O)c4ccccc4F)cc3n2)cc1,-3.4%
6,COc1ccc(CC(=O)N2CCc3c(c(C(=O)NCc4cccc(C)c4)nn3C)C2)cc1,40.5%
7,COc1ccc(/C=C2\SC(=O)N(CN3CCOCC3)C2=O)cc1,-4%
8,N#C/C(=C\c1cccn1-c1ccc([N+](=O)[O-])cc1)c1nn(CCO)c(N)c1C#N,-2.4% and 4%
9,CC(=O)Nc1nonc1N1C(=N)S/C(=C\c2ccc(-c3cccc(F)c3)o2)C1=O,57% (active)
10,Nc1cc(C2CCN(C(=O)Nc3cc(Cl)cc(Cl)c3)CC2)no1,1.32%
11,Cc1[nH]c(=O)[nH]c(=O)c1S(=O)(=O)NC1=NCCS1,3%
12,CCCNc1cc(N2CCCC(CCC(=O)Nc3ccc4c(c3)OCCO4)C2)ncn1 (stereo not given),62.5% (active)
13,O=C(COc1ccc(Cl)cc1Cl)NCCSc1c[nH]c2ccccc12,61% (active)
14,COc1cc(OC)c(OC)cc1CN1CCN(Cc2ccc3c(c2)OCO3)CC1,2.4%
15,Cc1nc(-c2ccc(N3CCN(C(=O)C4CCCO4)CC3)nc2)no1 (stereo not given),-5.6%
16,Cc1ccc(NC(=O)NCCC2CCN(S(=O)(=O)c3ccc(F)cc3)CC2)c(C)c1,42.8%
17,O=C(c1ccc(F)c(F)c1)N1CCc2[nH]cnc2C1c1ccccc1 (stereo not given),17.4%
18,COc1cc(CN2CCN(Cc3cc(OC)c(OC)c(OC)c3)CC2)cc(OC)c1,-4.6%
19,O=C(c1ccco1)N1CCN(C(=O)C2CC(c3ccc(F)cc3)=NO2)CC1 (stereo not given),-6.79%
20,O=C(CC(c1ccccc1)c1ccccc1)N1CCN(c2ccccc2F)CC1,-3.5%
21,Brc1ccc(CSc2cccc3cccnc23)cc1,54% (active)
22,Cc1ccc(F)cc1NC(=O)Cc1nn(C)c(=O)c2ccccc12,3%
23,COc1cccc(CNC(=O)N2CCCC3(C2)Nc2cccnc2NC3=NC2CCCC2)c1 (stereo not given),1.31%
24,Cc1ccc(C(=O)N2CCc3sc(C(=O)NCc4ccco4)cc3C2)cc1,13.6%

row,Compound,inhibition
1,CCOc1ccc(-c2nnc(Nc3ccc(C(N)=O)cc3)c3ccccc23)cc1,6%
2,COc1ccc(CC(=O)Nc2c3c(nc4c2CCC4)CCCC3)cc1OC,2%
3,Cc1ccc(C(C)C)cc1OCCN1CCCC1,-3.2%
4,CC(C)c1ccc(OCC(=O)Nc2ccccc2[N+](=O)[O-])cc1,3.8%
5,Cc1cccc(-n2nnc(C(=O)NCCN3CCCC3)c2N)c1,2%
6,CCCC(=O)N1CCN(c2nc3c(s2)c(C)nn3-c2ccc(F)cc2)CC1,0.3%
7,CCOc1ccc(C(=O)Nc2ccccc2I)cc1[N+](=O)[O-],4.6%
8,CCOC(=O)C1CCCN(CC(O)COC2CC3CCC2(C)C3(C)C)C1 (stereo not given),6.9%
9,COc1ccccc1C(=O)N1CCCC2(C1)Nc1cccnc1NC2=NCc1ccccc1 (stereo not given),1.03%
10,Cc1cc(C2CCCN2C(=O)c2cc(-c3ccccc3F)no2)no1 (stereo not given),-0.13%
11,COc1ccc(C(=O)N2CCOC(COc3ccc(C)cc3)C2)cc1 (stereo not given),4.7%
12,COc1cc(CN2CCN(CCO)CC2)c([N+](=O)[O-])cc1OC,1.8%
13,COc1ccc(-n2nc3c(c2NC(=O)c2ccccc2Cl)CSC3)cc1,22%
14,COCc1cc(C)nc2sc(C(N)=O)c(N)c12,-5%
15,CN(Cc1cn(Cc2ccc(C(F)(F)F)cc2)nn1)C1CN(Cc2cn(Cc3ccc(C(F)(F)F)cc3)nn2)S(=O)(=O)C1 (stereo not given),10.9%
16,O=C(c1c(F)cccc1F)N1CCN(S(=O)(=O)C2CC2)CC1,-10.4%
17,COC(=O)C(C)Oc1ccc2c(c1)OC(=Cc1ccccc1C)C2=O (stereo not given),0.9%
18,Cc1cccc(-c2cc3n(n2)CCCN(C(=O)C(C)Oc2ccccc2)C3)c1 (stereo not given),42.9%
19,Cc1cc(NC(=O)N2CC3CCCN3c3ccccc32)ccc1Br (stereo not given),87% (active)
20,COc1ccc2nc(NCCn3cccn3)sc2c1,-1.7%
21,CCOc1cc(/C=C2\C(=O)NC(=O)N(c3ccc(Br)cc3)C2=O)ccc1O,5%
22,Cc1ccccc1-c1noc(C2CCCN2C(=O)Nc2ccccc2Cl)n1 (stereo not given),-25.4%
23,O=C(O)c1ccc(Nc2nc(-c3cccs3)cs2)cc1,46.2%
24,CN1CCCN(C(=O)C2COC3(CCCCC3)N2C(=O)c2ccccc2)CC1 (stereo not given),1.3%

row,Compound,inhibition
1,O=C(c1ccccc1)N1CCC(CCNS(=O)(=O)c2cccc3nsnc23)CC1,50.2% (active)
2,O=C(N1CCOCC1)[n+]1ccc(/C=C/c2ccc(Cl)cc2)cc1,8%
3,CCN(CC)CCC(c1ccc2c(c1)OCO2)c1c(OC)cc(OC)c2c(-c3ccccc3)cc(=O)oc12 (stereo not given),101% (active)
4,O=C(c1ccc(Cl)cc1)N(Cc1cc(-c2ccccc2)on1)C1CC1,-12.1%
5,COCCN=C1Nc2ccccc2NC12CCCN(C(=O)c1cccc(Cl)c1)C2 (stereo not given),65.7% (active)
6,COc1ccccc1-c1nc(C2CCN(C(=O)c3ccc(Cl)cc3)CC2)no1,38.7%
7,COc1cccc(CN2CCN(C/C=C/c3ccccc3)CC2)c1OC,6.9%
8,CCOc1ccc(NC(=O)N2CC(C)Oc3ccc(C)cc32)cc1 (stereo not given),1.01%
9,COc1ccc(NCc2ccc(OC)c(C)c2)cc1,52% (active)
10,O=C1Nc2ccccc2Oc2cc([N+](=O)[O-])cc(Oc3ccccc3Br)c21,32%
11,COc1ccc(C(CCN2CCOCC2)c2c(OC)cc(OC)c3c2OC(=O)CC3c2ccc(OC)cc2)cc1 (stereo not given),71.6% (active)
12,CCCCN(C)S(=O)(=O)c1ccc(C(=O)Nc2nnc(C)o2)cc1,32%
13,O=C(c1cccnc1)N1CCCC1c1nc(-c2cccc(C(F)(F)F)c2)no1 (stereo not given),27.6%
14,COc1ccc(C)cc1NC(=O)C1CN(C(=O)c2ccncc2)CC12CCCCC2 (stereo not given),41.7%
15,CCOc1ccccc1NC(=O)c1nn(-c2ccccc2OC)c(=O)c2ccccc12,-4%
16,O=[N+]([O-])c1cc(Cl)ccc1N1CCCNCC1,-0.3%
17,Cc1ccc(-c2csc(/C(C#N)=C/c3ccc([N+](=O)[O-])cc3)n2)cc1,12.1%
18,CC(C)(C)C(=O)N1CCCC2(C1)Nc1ccccc1NC2=NCc1ccccc1 (stereo not given),100% (active)
19,Cc1ccc(CN2CCCn3nc(C(=O)NCc4ccccc4Cl)cc3C2=O)cc1,-2.01%
20,O=C(NCc1ccc(Cl)cc1)C1CCN(c2nccn3nc(-c4ccccc4)cc23)CC1,52% (active)
21,Cc1ccc(CN2CCc3nc(N4CCCC4)ncc3C2)cc1,12.2%
22,Cc1cc(CNC(=O)CSc2ccncc2)no1,-14.6%
23,CC(C)N(c1snnc1N)C(C)C,-2.94%
